Vaccinia mCherry = inhibitors of vaccinia virus infection (mCherry reporter signal). Vaccinia virus mCherry reporter infection, fluorescence. Potency, µM (series often up to 36.5 µM), for inactives: at the highest dose activity change, negative = inhibition, actives largely listed as inhibitors. 310,000 compounds, 0.63% hits. AID 720579; calls by dose curve; tested in A549 cells; further: potency means the concentration at half of the fitted maximal effect; on the % scale 0 is the no-effect control and ±100 the full control effect; nearly all actives have a fitted effect of over 35% in size
Lassa entry inh = inhibitors of Lassa virus binding or cell entry. Potency, µM (titrated, usually from 37.9 µM), inactives show at the highest dose activity change, negative = inhibition, hits mostly inhibitors. Lassa virus pseudotype entry inhibition, cell reporter. AID 540256. 300,000 compounds, 1.2% hits; calls by dose curve; tested in HEK293 cells; further: potency means the concentration at half of the fitted maximal effect; on the % scale 0 is the no-effect control and ±100 the full control effect; nearly all actives have a fitted effect of over 50% in size
VACV Venus inh = inhibitors of vaccinia virus (Venus reporter); AID 720580; 330,000 compounds, 0.46% hits; Vaccinia virus Venus reporter expression, fluorescence; Potency, µM (series often up to 36.5 µM), for inactives: at the top dose activity change, negative = inhibition, most hits filed as inhibitors; calls by dose curve; tested in A549 cells; further: potency means the concentration at half of the fitted maximal effect; on the % scale 0 is the no-effect control and ±100 the full control effect; nearly all actives have a fitted effect of over 30% in size
Marburg entry inh = blocks Marburg virus binding to or entry into cells; Marburg virus pseudotyped entry inhibition, cell reporter; 300,000 compounds, 1.8% hits; AID 540276; Potency, µM (highest dose often 37.8 µM), inactives show at the top dose activity change, negative = inhibition, hits mostly inhibitors; calls by dose curve; tested in HEK293 cells; further: potency means the concentration at half of the fitted maximal effect; on the % scale 0 is the no-effect control and ±100 the full control effect
Cycloheximide cs = counter-screen hit for Shiga toxin inhibitors, cycloheximide | cell reporter, cycloheximide protein synthesis inhibition counterscreen | max response, % | 300,000 compounds, 12% hits; in the data active means max response mostly above about 13%, no sharp cut-off; inactive means mostly below about 14%; further: read at 38.3 µM for the half of the compounds with a filed dose; 0% is about no effect
Shiga toxin inh = inhibitors of Shiga toxin in Vero cells. inhibition, % at 38.7 µM. Vero cells, Shiga toxin protein synthesis inhibition reporter. AID 2315. 290,000 compounds, 9.2% hits; in the data active means inhibition mostly above about 28%, no sharp cut-off; inactive means mostly below about 43%; further: 0% is about no effect
Numbers without * were called inactive; i = inactive; ? = inconclusive; nt = no result given; [ ] = another dose, or the depositor's remark. Many of the other results were omitted from the sample, so hits are more common in it than they were.

SMILES | Vaccinia mCherry | Lassa entry inh | VACV Venus inh | Marburg entry inh | Cycloheximide cs | Shiga toxin inh
COCC=CC1=CC2=CC(=O)C(C)(OC(=O)c3cnc4ccccc4n3)C(=O)C2=CN1CC1CC1 (stereo not drawn) | nt | nt | nt | 58%[14.2 µM] | nt | nt
CCc1nc(C)cc2c1sc1ccccc12 | -9% | 17% | -1% | 12%[46.1 µM] | 19* | 38
Cn1nnnc1SCc1nc2ccccc2s1 | nt | ? | -14% | ? | 38* | 94*
CCCC(=O)Nc1cccc(-c2nc3ncccc3o2)c1 | -11% | -9%[46.1 µM] | 1% | nt | nt | nt
CCc1ccc(OCc2cccc(C(=O)N/N=C\c3cnn(C)c3C)c2)cc1 | -12% | ? | -10% | ? | 15 | 53*
COc1ccc(/C=C/c2c(-c3ccc(OC)cc3)oc3ccccc23)cc1 | i | nt | -9% | nt | -1 | -4
CC(=NCCc1c[nH]c2ccccc12)c1c(O)n(Cc2ccccc2)c(=O)[nH]c1=O | -18% | 11µM* | -16% | ? | 1 | -11
Nn1c(SCc2ccccc2F)nnc1-c1ccccn1 | -1% | -2% | -22% | ? | 33* | 135*
CCCCCCOC(=O)c1ccccc1N | i | 1% | -3% | 25% | 39* | 76
Cc1ccc(C(=O)C2Oc3ccccc3C3CC(c4ccc(C)cc4)=NN23)cc1 (stereo not drawn) | i | -2% | -4% | ? | 53* | 60*
O=C(Nc1ccccc1F)C(=O)Nc1cccc2ccccc12 | -1% | ? | -7% | ? | 28* | nt
CCOc1ncccc1C(=O)OCc1ccc(Cl)cc1 | i | ? | -6% | -29% | 15 | 17
Cn1ncc(Br)c1NC(=O)c1ccco1 | -3% | ? | 2% | 6% | -3 | -3
CCn1c(SCC(=O)NCCc2ccccc2)nc2c([nH]c3ccccc32)c1=O | nt | nt | nt | nt | -5 | 11
Cc1ccc(NC(=O)c2nc(S(C)(=O)=O)ncc2N(Cc2ccco2)Cc2ccco2)cc1C | -11% | 0%[46.1 µM] | -12% | ? | nt | nt
CCOC(=O)CNC(=O)c1ccc(OCC(F)(F)F)cc1 | i | nt | -3% | nt | 28* | 82*
S=C(Nc1ccc2nsnc2c1)NC1CCCCC1 | i | -1% | -7% | ? | 59* | 88*
NC(=O)N1CCC2=C1CCCC2 | nt | nt | nt | 5%[46.1 µM] | nt | nt
Cc1cc2nc(N)sc2cc1C | -15% | ? | ? | -26% | 41* | 49*
OC(COc1ccc(-c2ccccc2)cc1)CN1CCOCC1 (stereo not drawn) | nt | nt | nt | nt | 22* | 28
Cc1cc(N2CCN(C)CC2)nc2ccc(NC(=S)NCCN3CCc4ccccc4C3)cc12 | nt | nt | nt | 0% | -3 | -3
CC1=CC(=C2C(=O)c3ccccc3C2=O)C=C(C)N1C | -22% | ? | -20% | ? | 26* | 40
O=C(Nc1ccc(Cl)cn1)C1COc2ccccc2O1 (stereo not drawn) | -3% | 16% | -8% | 9%[46.1 µM] | 29* | 51*
O=C(N/N=C/c1c(Cl)cccc1Cl)c1ccc(F)cc1 | nt | 24% | nt | 27% | 3 | 22
O=C(CN1C(=O)NC2(CCCC2)C1=O)Nc1ccc(F)c([N+](=O)[O-])c1 | -15% | 0% | -4% | 0%[46.1 µM] | -3 | -14
SMILES | Vaccinia mCherry | Lassa entry inh | VACV Venus inh | Marburg entry inh | Cycloheximide cs | Shiga toxin inh
Cc1cccc(C(=O)Nc2ccc(N3CCN(c4ccc(C(F)(F)F)cn4)CC3)nc2)c1 | i | 2% | -10% | 6% | -2 | -3
O=C(Nc1ccc(Br)cc1)C1OCCc2ccccc21 (stereo not drawn) | -5% | -13% | 0% | 4%[46.1 µM] | 18* | 51*
COCc1cc(C)nc2sc(C(=O)Nc3ccc(OC)cc3)c(N)c12 | nt | nt | nt | nt | 29* | 84
Cc1nccc(-c2ccc3c(c2)OCO3)n1 | i | 3% | 1% | 12%[46.1 µM] | 13 | 14
CCCOc1cccc(-c2nnc(N)s2)c1 | -23% | -10% | -13% | ? | 22* | 44*
O=C(Cc1ccc([N+](=O)[O-])cc1)NCc1ccccc1Cl | i | -2% | -1% | 28% | -1 | 13
Cc1ccc(CSc2nnc(C)c(=O)n2N)cc1 | i | 0% | -10% | ? | 12* | 5
Cc1ccccc1NC(=O)CCCCC(=O)Nc1ccccc1C | -8% | ? | -7% | 8% | -3 | nt
Cc1cc(-c2ccnc(-n3ncc(C(=O)N(C)Cc4nccs4)c3C)n2)c(C)s1 | -22% | nt | -12% | nt | nt | nt
COCCNC(=O)/C(C#N)=C/c1cc(C)n(-c2ccc(C)cc2)c1C | -26% | ? | ? | ? | 49* | 63*
COc1ccc(NC(=O)/C(C#N)=C/c2ccc(C)o2)cc1 | 5% | -10%[46.1 µM] | 4% | nt | nt | nt
C/C(CC(=O)Nc1ccc(OCc2ccccc2)cc1)=N\NC(=O)C(=O)Nc1cccc(C)c1 | ? | 11% | ? | 9% | 28* | -2
COc1ccccc1/C=N/NC(=O)CSc1ccc2ccccc2n1 | -12% | -10%[46.1 µM] | -18% | ? | 25* | 70*
COCCOC(=O)c1[nH]c2c(c1C)C(=O)C(C(=O)OC)C(C)C2 (stereo not drawn) | nt | nt | nt | nt | 34* | 74*
COc1cccc(C(=O)Cn2c(Br)nc3c2c(=O)n(C)c(=O)n3C)c1 | nt | -5% | nt | 7% | -3 | -9
COc1ccc2nc(NC(=O)C3CCCO3)sc2c1 (stereo not drawn) | -19% | ? | 2% | ? | 65* | 101*
O=C(NCC(=O)N1CCCCCC1)c1ccc(Cl)cc1 | -19% | 20% | -16% | ? | 29* | 65*
O=c1[nH]c2ccccc2nc1C(F)(F)F | i | 2%[46.1 µM] | -5% | -2%[46.1 µM] | 1 | 11
O=C(c1ccc(F)cc1)C1CCN(Cc2ccc(F)cc2)CC1 | -13% | 2%[46.1 µM] | -14% | -29%[46.1 µM] | -4 | 8
Cc1cc(NC(=O)Nc2ccc(F)cc2)no1 | -9% | 21% | -10% | 16% | 26* | 69*
CCOc1ccc(C2CC(=O)c3c([nH]c(C(=O)OC4CCCCCC4)c3C)C2)cc1 (stereo not drawn) | -4% | 13%[46.1 µM] | -11% | 3%[46.1 µM] | nt | nt
O=C(Nc1nc2c(F)cccc2s1)c1ccc2c(c1)OCCO2 | 0% | ? | -6% | nt | nt | nt
Cc1ccc(-c2cc3ncc4c(n3n2)-c2cc(F)ccc2OC4)cc1 | -9% | -12%[46.1 µM] | -7% | ? | nt | nt
COc1ccc(C(=O)Nc2cccc(C)c2)cc1 | nt | -1% | nt | 9% | 28* | 61*
CCOC(=O)C1(CCOc2ccccc2)CCN(C(=O)CCSC)CC1 | -13% | -19%[46.1 µM] | -2% | 4%[46.1 µM] | nt | nt
